Data reported in PubChem BioAssay AID588342 (National Center for Advancing Translational Sciences (NCATS), 2011).
Among all 360,000 compounds or so, about 25,000 (6.9%) were called active. Inconclusive results (about 9%) are left out. What follows is part of a selection rich in actives, with near analogues and random picks from the rest. A number with no mark means an inactive call. The call rests on the fitted dose curve; in most records, active means well fitted inhibition curve with a large enough effect; inconclusive means small, poorly fitted or top-dose-only effect; inactive means flat fitted curve, though single readings scatter.

molecular target: Luciferin 4-monooxygenase (Photinus pyralis) (UniProt P08659); assay: qHTS profiling assay for firefly luciferase inhibitor/activator using purifed enzyme and Km concentrations of substrates (counterscreen for miR-21 project); details: purified FLuc, luminescence inhibition; series mostly up to 57.5 µM; activity change, negative = inhibition: at the top concentration; further: nearly all actives have a fitted effect of over 55% in size;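 on activity change, negative = inhibition: plate controls were vehicle for no effect and reference inhibitor for full effect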
Sequence (P08659 whole entry, looked up): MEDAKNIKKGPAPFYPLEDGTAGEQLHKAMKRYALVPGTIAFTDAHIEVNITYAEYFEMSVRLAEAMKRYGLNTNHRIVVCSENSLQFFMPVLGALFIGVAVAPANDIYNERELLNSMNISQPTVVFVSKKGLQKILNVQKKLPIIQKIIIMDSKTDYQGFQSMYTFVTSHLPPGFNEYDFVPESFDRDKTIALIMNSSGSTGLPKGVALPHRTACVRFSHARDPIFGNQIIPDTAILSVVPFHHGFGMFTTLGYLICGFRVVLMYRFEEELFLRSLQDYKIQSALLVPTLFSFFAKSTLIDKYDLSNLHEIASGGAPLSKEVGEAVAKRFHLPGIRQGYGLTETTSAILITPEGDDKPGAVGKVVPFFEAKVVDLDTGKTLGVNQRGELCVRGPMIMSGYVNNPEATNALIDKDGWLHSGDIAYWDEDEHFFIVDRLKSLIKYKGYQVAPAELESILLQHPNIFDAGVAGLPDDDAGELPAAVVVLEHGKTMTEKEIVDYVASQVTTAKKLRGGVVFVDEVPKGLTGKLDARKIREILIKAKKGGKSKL
Outline: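 Purified P. pyralis luciferase (10nM final) with 10uM D-luciferin and 10uM ATP (Km levels) in 50mM Tris acetate pH 7.5, 10mM Mg acetate, 0.01% Tween-20, 0.05% BSA; qHTS 6-point titration, ~60 µM downward; luminescence read.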
Potency means the concentration at half of the fitted maximal effect.

Compound	activity change, negative = inhibition	Potency
CCOC(=O)CC1(NC(=O)c2cc(COc3cncc(Cl)c3)on2)CCCCC1	7.52%	
CCc1ccc(S(=O)(=O)c2nnn3c2nc(NCc2ccccc2OC)c2cc(Cl)ccc23)cc1	-0.594%	
COc1cc(Cl)c(C)cc1NC(=O)CN1CCCCCC1	-4.1%	
CCOc1ccc(NC(=O)CCC(=O)NNC(=O)NC2CCCCC2)cc1	1.41%	
COc1cccc(C(=O)Nc2nnc(S(=O)(=O)N(C)c3ccccc3)s2)c1	-19.1%	
COc1ccccc1CNC(=O)CCn1c(=O)c2ccccc2n(CC(=O)Nc2ccc(Br)cc2F)c1=O	-1.36%	
Nc1nnn(CC(=O)N/N=C/c2ccccc2)n1	-1.5%	
CCOc1ccc(C(=O)CCC(=O)Nc2ccncc2)cc1	-4.1%	
CCCCCCNC(=O)CSc1nccn1Cc1ccccc1	-0.453%	
O=C(Nc1c(-c2ccc(F)cc2)nc2ccccn12)c1cccc(F)c1	-11.9%	
Cc1ccnc(NC(=O)c2ccco2)n1	4.11%	
O=C(CN1CCN(c2nc(-c3ccccc3)cs2)CC1)NCc1ccc2c(c1)OCO2	-1.74%	
O=C(Nc1ccc2c(c1)CCC2)c1cccc(S(=O)(=O)N2CCN(c3ccc(F)cc3)CC2)c1	8.68%	
CCOC(=O)c1c(C)[nH]c(CCC(=O)NCCCN2CCN(c3cccc(Cl)c3)CC2)c1C	-6.7%	
CCN(c1cccc(C)c1)S(=O)(=O)c1ccc(-c2coc(C)n2)cc1	-0.211%	
O=C(O)CCC(=O)Nc1ccc(OCC2CCCO2)cc1 (stereo not given)	-11.2%	
CCOC(=O)c1cc2cc3ccccc3cc2oc1=O		9.53 µM (active)
O=C(N/N=C/c1cccc(O)c1)c1cc2c(ccc3ccccc32)o1		10.7 µM (active)
c1ccc(-c2noc(-c3cccs3)n2)nc1		3.01 µM (active)
CCN(CC)S(=O)(=O)c1ccc(-c2cn3ccc(C)cc3n2)cc1		2.39 µM (active)
CCCCN(C(=O)c1nn(C)c(=O)c2ccccc12)c1c(N)n(CCC)c(=O)[nH]c1=O	0.567%	
COc1ccc(N=Cc2c(O)[nH]c3ccccc23)cc1OC		15.1 µM (active)
Cc1ccc(-n2c(SCC(=O)N3c4ccccc4Sc4ccccc43)nnc2-c2ccncc2)cc1	0.549%	
Cc1oc2ncnc(N3CCOCC3)c2c1C(=O)NCCc1ccccc1	-1.45%	
CCOC(=O)C1CCN(C(=O)CSc2c3c(nc4ccc(Cl)cc24)CCCC3)CC1	-13.8%	

Compound	activity change, negative = inhibition	Potency
CCN(CC)S(=O)(=O)c1ccc(N2CCOCC2)c(NC(=O)C2COc3ccccc3O2)c1 (stereo not given)	-2.19%	
COc1cccc(C(=O)c2cc3ccc(O)cc3oc2=O)c1		12 µM (active)
Cc1cc(Cl)ccc1OCc1nc(-c2ccncc2)no1		10.7 µM (active)
CC(=O)Oc1ccc(-c2nc3c(C)cccc3c(=O)o2)cc1	-16.3%	
Cc1occc(=O)c1OCc1ccc(F)cc1	-0.892%	
COc1ccccc1OCC(=O)OCc1cc(-c2ccco2)on1	-4.02%	
CCCOC1CCCN(C(=O)c2cc(COc3cncc(Cl)c3)on2)C1 (stereo not given)		10.7 µM (active)
O=C(CN1C(=O)COc2ccc(S(=O)(=O)N3CCOCC3)cc21)N1CCN(c2cccc(Cl)c2)CC1	0.0356%	
O=C(Nc1nc(-c2cccnc2)cs1)c1ccccc1F	-6.48%	
Cc1ccc(/C(N)=N/OC(=O)COc2ccc(Cl)c(C)c2)cc1	1.16%	
O=C(O)/C=C/c1cn(-c2ccccc2)nc1-c1cccs1		21.3 µM (active)
O=S(=O)(Nc1ccc(-c2ccc(N3CCOCC3)nn2)cc1)c1cc(Cl)ccc1Cl		23.9 µM (active)
O=C(c1ccc(Cl)c(S(=O)(=O)N2CCCCC2)c1)N1CCCCCC1	-0.389%	
CCC(CC)c1nnc(NS(=O)(=O)Cc2ccccc2)s1	-1.81%	
COc1ccc(NC(=O)CSc2nc3ncccc3[nH]2)c(OC)c1	-0.297%	
COc1ccc(C2=Nc3cc(C)ccc3OC2)cc1		0.379 µM (active)
COc1cc(Cl)c(NC(=O)CC(C)S(=O)(=O)c2cc3c(cc2C)NC(=O)CO3)c(OC)c1 (stereo not given)	4.64%	
Cc1cccc(NC(=O)CN(c2ccc(C(C)C)cc2)S(=O)(=O)c2c(C)nn(C)c2C)c1C	-8.68%	
COc1cc(-c2noc(C3CCCN(S(=O)(=O)c4cccc(Cl)c4)C3)n2)cc(OC)c1OC (stereo not given)	1.11%	
CCOc1ccc(-n2c(SCC(N)=O)nnc2-c2ccco2)cc1	-0.757%	
Cc1ccc(C)c(NC(=O)NNC(=O)c2ccc3ccccc3c2O)c1	-22.4%	
COc1ccc(-c2nc(CN3CCC(C(=O)NCc4ccccc4)CC3)c(C)o2)cc1OC	-0.814%	
CCC1CCCCN1C(=O)Cn1c(=O)n(CCCCCC(=O)NCc2ccccc2)c(=O)c2sccc21 (stereo not given)	-16.2%	
Cc1ccc(/C=N/NC(=O)Cn2ccc(C(F)(F)F)n2)o1	-4.37%	
COC(=O)c1cccc(NS(C)(=O)=O)c1	0.196%	
